# Screens deposited in PubChem by several laboratories.
# Rows were chosen to be rich in hits. Some 4.5% of all compounds tested hit in one or more screens of this group.
# GDH-TPI inh: inhibits GDH-TPI coupling enzymes, artifact for Mtb FBA screen. GDH-TPI coupled enzyme counterscreen, NADH absorbance. inhibition, % at 4.8 µM. actives 1.2% (n = 360,000); in the data active = inhibition above about 30%;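 note: 0% = DMSO wells and 100% = wells lacking the enzyme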
# PrPC TRFRET: reduces human prion protein on the cell surface; P04156; actives 0.43% (n = 370,000); inhibition, % at 13.8 µM; cell surface PrPC, TR-FRET read-out; in the data active = inhibition above about 24%; note: 0% = median of the test wells and 100% = reference compound wells
# Mtb FBA inh: inhibits M. tuberculosis FBA enzyme. purified M. tuberculosis FBA, fluorescence read-out. inhibition, % at 1 µM. actives 2.3% (n = 360,000); in the data active = inhibition above about 27%;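 note: 0% = vehicle and 100% = reference inhibitor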
# PfHsp40 rescue: rescue of PfHsp40-mediated yeast toxicity; S. cerevisiae expressing PfHsp40, growth rescue, ATP luminescence; growth rescue, % at 12.5 µM; actives 0.68% (n = 340,000); in the data active = growth rescue above about 28%, passing the limit was not always enough; inconclusive = no clear call, values can overlap the other calls;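 note: yeast W303a lacking pdr1 and pdr3 grown in galactose medium; growth measured after three days at 30 °C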
# BJeLR lethal: kills HRASV12-expressing BJeLR cells. BJeLR (HRASV12) viability, CellTiter-Glo ATP luminescence, 48 h. inhibition, % (concentration not given with the values). actives 0.17% (n = 300,000). AID 1554; in the data active = inhibition above about 50%; inconclusive = no clear call, values can overlap the other calls
# PrP UTR inh: suppresses PrP 5' UTR mRNA reporter expression | cell-based PrP 5' UTR mRNA reporter, plate reader | inhibition, % (concentration not given with the values) | AID 488862 | actives 0.35% (n = 340,000); in the data active = inhibition above about 52%; note: 0 = median of the neutral control wells
# PrPC confirm: cell surface PrPC inhibition, TR-FRET confirmation; shares compounds with PrPC TRFRET; cell surface PrPC level; inhibition, % at 13.8 µM; actives 65% (n = 1,500); in the data active = inhibition above about 25%
# LD9 cytotox: counter-screen for PrPc inhibitors: cytotoxicity in LD9 cells; shares compounds with PrPC TRFRET; luminescence viability; inhibition, % at 13.8 µM; actives 29% (n = 1,500); in the data active = inhibition above about 9.5%
# Active calls of the source: *; ? = inconclusive; nt = not tested or not shown; ! = repeats disagree.
SMILES,GDH-TPI inh,PrPC TRFRET,Mtb FBA inh,PfHsp40 rescue,BJeLR lethal,PrP UTR inh,PrPC confirm,LD9 cytotox
Cc1occc1C(=O)N/N=C/c1cccs1,25,-7,-1,-2,1,-18,nt,nt
COC(=O)C1=C[C@@H]([C@@H](C)[C@H](OC)c2ccccc2Br)[C@@H]2OCCC[C@H]12,nt,-9,nt,nt,nt,nt,nt,nt
CCOC(=O)N1CCN=C1SCc1ccc(Cl)c(Cl)c1,9,-1,0,0,15,-7,nt,nt
COc1ccc(C(C)=O)cc1COC(=O)C(CO)NS(=O)(=O)c1ccc(Br)cc1 (stereo not given),2,1,-1,3,5,-20,nt,nt
COc1ccc(NC(=O)c2sc(=O)n(Cc3ccc(F)c(Cl)c3)c2C)cc1OC,-3,30*,-1,nt,nt,nt,17,0
COCc1cc(C)nc(SCc2ccccc2Cl)c1C#N,6,25*,-1,-1,-18,-4,7,-4
CCCN1CCC2(CC1)C(C#N)=C(N)Oc1c2sc2nc(C)cc(C)c12,4,-14,-1,4,4,-7,nt,nt
O=C(Nc1ccc(N2CCOCC2)cc1)c1cc2c(s1)CCCCC2,2,25*,-1,5,2,-22,12,12*
CNc1cc(-c2ccc(OC)c(OC)c2)ncn1,13,7,24,nt,nt,nt,nt,nt
CCC(C)NC(=O)C(NS(=O)(=O)c1ccc2c(c1)c(=O)n(C)c(=O)n2C)c1ccccc1 (stereo not given),-4,42*,3,1,nt,-14,8,-1
Cc1nnc(SCC(=O)Nc2cc(C(N)=O)cc(C(N)=O)c2)n1-c1ccccc1,3,45*,-1,0,-2,-11,29*,-6
O=C(NCc1cccc(C(F)(F)F)c1)c1[nH]c(C(F)(F)F)nc1-c1ccccc1,nt,nt,1,nt,nt,nt,nt,nt
CCOc1ccc(-n2c(COc3ccccc3)nnc2SCC(=O)Nc2ccc(OCc3ccccc3)cc2)cc1,nt,7,nt,nt,nt,nt,nt,nt
Fc1cccc(CNC2CCC23CCC(c2ccccc2)CC3)c1 (stereo not given),nt,8,nt,nt,nt,nt,nt,nt
CCOC(=O)CSc1nc(-c2ccccc2)nc2ccc(F)cc12,11,26*,-1,1,-5,-6,105*,5
Cc1ccc(C(=O)NCc2ccncc2)cc1S(=O)(=O)Nc1cccc(C)c1C,2,24*,4,1,-8,-20,32*,-3
O=C(Nc1cc(S(=O)(=O)N2CCOCC2)ccc1N1CCCC1)c1cc2c(s1)CCCC2,nt,52*,nt,nt,nt,nt,75*,-5
O=C(COCc1ccccc1)N1CC[C@H]2[C@H](CCCN2Cc2cc(F)cc(F)c2)C1,nt,0,nt,nt,nt,nt,nt,nt
c1ccc2[nH]c(CNc3nc(N4CCOCC4)nc4c3ncn4-c3ccsc3)nc2c1,nt,12,nt,nt,nt,nt,nt,nt
CC(=O)Nc1sc2c(c1-c1nc3ccccc3s1)CN(C(C)C)C2,nt,11,nt,nt,nt,nt,nt,nt
CC1CC(N(C(=O)c2ccc(Cl)cc2)c2ccccc2)c2ccccc2N1C(=O)c1ccco1 (stereo not given),0,25*,-1,-2,-1,-27,13,-3
Cc1ccc2c(c1)C(CS(=O)(=O)NC1CCCC1)NC2 (stereo not given),nt,-6,nt,nt,nt,nt,nt,nt
Cc1ccc(-c2csc(NC(=O)c3cccc(C)c3)c2C(=O)O)cc1,6,36*,7,60*,-2,-25,50*,-6
CC(C)c1ccccc1NC(=O)Cn1c(/C=C/c2ccccc2)nc2ccccc21,nt,nt,nt,nt,15,nt,nt,nt
O=C(NCCc1nc2ccccc2[nH]1)/C(=C/c1ccc2c(c1)OCO2)NC(=O)c1ccc(Cl)cc1Cl,9,8,1,2,-4,-19,nt,nt
SMILES,GDH-TPI inh,PrPC TRFRET,Mtb FBA inh,PfHsp40 rescue,BJeLR lethal,PrP UTR inh,PrPC confirm,LD9 cytotox
COc1cc(Cl)c(C)cc1NC(=O)c1ccc(S(C)(=O)=O)cc1,-2,0,1,5,-2,-4,nt,nt
CCCOc1ccc(C2C3=C(CCCC3=O)N(CC(=O)O)C3=C2C(=O)CCC3)cc1OCC,16,-1,2,-1,4,-8,nt,nt
CCn1c2ccccc2c2cc(NC(=O)COC(=O)c3cc(Cl)cc(Cl)c3)ccc21,nt,-1,nt,nt,nt,nt,nt,nt
Fc1ccc2[nH]c3c(N4CCc5ccccc5C4)ncnc3c2c1,5,26*,10,nt,7,nt,35*,20*
CCOc1ccc2[nH]c(C)c(CN3CCOCC3)c(=O)c2c1,9,32*,9,-1,-14,-22,3,-3
Cc1sc2ncnc(SCC(=O)Nc3ncccc3O)c2c1C,5,27*,-1,0,nt,-13,32*,3
COc1ccc(N2CCN(CCCNC(=O)C3CCC(CNc4nc(=S)[nH]c5ccccc45)CC3)CC2)cc1 (stereo not given),4,33*,1,-1,0,1,28*,14*
O=C(O)c1ccc(NC(=O)C2CC=CCC2C(=O)O)cc1 (stereo not given),6,31*,0,1,9,-9,6,-1
COC(=O)N1C2CCCCC2=NN(c2ccccc2)N1C(=O)OC (stereo not given),nt,29*,0,nt,nt,nt,5,-2
Cc1ccc(S(=O)(=O)NCCCN2CCCC2)cc1,10,55*,-1,1,10,-31,-1,-10
Cc1cccc(NC(=S)NCc2ccc3c(c2)cc(C)n3C)c1C,9,28*,5,0,-5,-5,5,1
COc1ccc(C#CCN(Cc2ccc(OC)cc2OC)C(N)=NC(=O)CCc2ccccc2)cc1,nt,11,nt,nt,nt,nt,nt,nt
Nc1ccc2nc(-c3ccc(-c4nc5ccc(N)cc5[nH]4)cc3)[nH]c2c1,nt,26*,nt,nt,4,nt,25*,1
COC(=O)C1=C(C)N(CC(C)C)C(=S)NC1c1ccc(-c2ccccc2)cc1 (stereo not given),nt,25*,nt,nt,nt,nt,14,0
CCN=C1S/C(=C\c2ccc(-c3cccc(C(=O)O)c3)o2)C(=O)N1CC,5,nt,5,0,-4,-15,nt,nt
c1ccc(-c2nnc(-c3ccccn3)nc2NC2CCCCC2)cc1,18,38*,-2,46*,66*,20,33*,45*
Cc1[nH]c2ccccc2c1/C=N/Nc1nc2ccccc2[nH]1,23,30*,1,4,-4,-32,6,12*
OC[C@@H]1CN(Cc2ccc(Cl)cc2)C[C@H](n2cnc3c(NC4CCCC4)ncnc32)O1,-1,28*,0,nt,nt,nt,35*,-5
